Results on 23 molecules are retold here after PubChem BioAssay (EPA / NIEHS).

A short description of test [1]: ATG_CRE_CIS: Attagene CIS-FACTORIAL HepG2 Assay for human cAMP Responsive Element (CRE) binding protein 3 (AID 2282926). The note with it: HepG2 CRE cis-reporter, Attagene multiplexed mRNA; actives raise or lower the signal. In outline:
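Multiplexed transcription-unit reporters transfected into HepG2; 24 h dosing; RT-PCR/capillary electrophoresis fluorescence read-out; bidirectional fit vs DMSO.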

For test [2], the target named is CCAAT/enhancer-binding protein beta (Homo sapiens) (UniProt P17676). Kind of test: ATG_C_EBP_CIS: Attagene CIS-FACTORIAL HepG2 Assay for human CCAAT/Enhancer Binding Protein (C/EBP) beta (AID 2282927). Conditions: HepG2 Attagene cis-factorial transcription factor reporter; actives raise or lower the signal. The essentials:
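HepG2 transiently transfected with multiplexed reporter units under cis-regulatory promoters reporting endogenous C/EBPb activity. After 24 h exposure, reporter mRNA assayed by RT-PCR, fluorescent labelling, HpaI digestion and capillary electrophoresis; bidirectional fitting versus DMSO.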

Test [3] can be described thus: ATG_CMV_CIS: Attagene CIS-FACTORIAL HepG2 Assay for human CMV (Internal Marker) (AID 2282928).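 Also: endpoint acts as a background internal control marker rather than a target.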 Conditions: HepG2 CMV promoter reporter, transcription factor profiling; actives raise or lower the signal. The essentials: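 CMV internal-marker background readout in transiently transfected HepG2 cells bearing cis-regulated reporter units. Reporter mRNA is measured 24 h after dosing by RT-PCR and capillary electrophoresis, with bidirectional fitting against DMSO.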

Test [4] in a line: ATG_DR4_LXR_CIS: Attagene CIS-FACTORIAL HepG2 Assay for human Liver X Receptor (LXR), DR4 submotif (AID 2282929). The note with it: HepG2 Attagene DR4 cis-reporter, mRNA transcription; actives raise or lower the signal. The essentials:
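After transient transfection with multiplexed cis-promoter reporter units, HepG2 cells received test chemicals for 24 h. Reporter mRNA induction, detected by fluorescence after RT-PCR and capillary electrophoresis, was scored relative to DMSO.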

The target in test [5] is Aryl hydrocarbon receptor (Homo sapiens) (UniProt P35869). Briefly: ATG_Ahr_CIS: Attagene CIS-FACTORIAL HepG2 Assay for human Aryl Hydrocarbon Receptor (Ahr) (AID 2282930). The note with it: HepG2 AhR cis-factorial reporter transcription; actives raise or lower the signal. The essentials:
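HepG2 cells transiently transfected with cis-element-driven multiplexed reporter units; endogenous AhR activity read as reporter mRNA 24 h after dosing, via RT-PCR, 6-FAM labelling, HpaI digestion and capillary electrophoresis. Bidirectional fit relative to DMSO.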

Test [6] in a line: ATG_AP_1_CIS: Attagene CIS-FACTORIAL HepG2 Assay for human Activator Protein 1 (AP-1) (AID 2282931). The note with it: HepG2 Attagene cis-factorial AP-1 reporter mRNA; actives raise or lower the signal. In outline:
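After 24 h incubation with test chemical, RNA from transfected HepG2 cells was reverse-transcribed, amplified, fluorescently labelled and digested before capillary electrophoresis. Reporters were driven by cis-regulatory promoters; activity fitted bidirectionally versus DMSO.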

Test [7] is described as follows: ATG_AP_2_CIS: Attagene CIS-FACTORIAL HepG2 Assay for human Activator Protein 2 (AP-2) (AID 2282932). Conditions: HepG2 AP-2 cis-reporter, Attagene transcription factor profiling; actives raise or lower the signal. The essentials: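 Multiplexed mRNA reporter assay in HepG2: cis-regulated units report endogenous factor activity after 24 h treatment. Fluorescence from capillary electrophoresis of RT-PCR products gives the signal, with DMSO as baseline.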

The nature of test [8]: ATG_BRE_CIS: Attagene CIS-FACTORIAL HepG2 Assay for human Bone Morphogenetic Protein (BMP) Response Element (BRE) (AID 2282933). The note with it: HepG2 BMP response element reporter, Attagene transcription factor profiling; actives raise or lower the signal. The essentials:
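After a 24 h chemical treatment, transiently transfected HepG2 cells were lysed for RNA; reporter transcripts were quantified by fluorescent RT-PCR and capillary electrophoresis, normalised to DMSO.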

Test [9] addresses Retinoic acid receptor alpha (Homo sapiens) (UniProt P10276). Kind of test: ATG_DR5_RAR_CIS: Attagene CIS-FACTORIAL HepG2 Assay for human Retinoic Acid Receptor Alpha (RARE), DR5 submotif (AID 2282934).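 As to AC50: reporter responds to endogenous RAR alpha beta and gamma in HepG2 not RARA alone.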 Conditions: HepG2 Attagene cis-factorial RARE DR5 reporter, mRNA; actives raise or lower the signal. In outline:
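HepG2 cells transiently transfected with multiplexed reporter units; DR5 cis-element drives reporter through endogenous transcription factors. After 24 h dosing, reporter mRNA quantified by RT-PCR, fluorescent labeling, HpaI digestion and capillary electrophoresis; bidirectional fitting versus DMSO.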

For test [10], the target named is Transcription factor E2F1 (Homo sapiens) (UniProt Q01094). Kind of test: ATG_E2F_CIS: Attagene CIS-FACTORIAL HepG2 Assay for human E2F Transcription Factor 1 (AID 2282935). Conditions: HepG2 Attagene cis-reporter, E2F reporter RNA transcripts; actives raise or lower the signal. In outline:
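Measures reporter transcript levels via RT-PCR with capillary electrophoresis detection in HepG2 cells harboring cis-regulated reporter units; 24 h post-dose; bidirectional curve fitting with DMSO as baseline.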

A short description of test [11]: ATG_E_Box_CIS: Attagene CIS-FACTORIAL HepG2 Assay for human Enhancer Box (E-box) (AID 2282936). The note with it: HepG2 E-box cis-reporter transcription, actives raise or lower the signal. The essentials:
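First, HepG2 cells receive multiple cis-regulated reporter constructs by transient transfection. Next, chemicals are applied for 24 h. Finally, reporter mRNA is quantified via RT-PCR and capillary electrophoresis, with DMSO as baseline.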

Calls of active or inactive are those of the source. The calls were made as follows: active = hit-call score of the fitted dose curve at least 0.9, where 1 is the maximum; inactive = score below 0.9.

Transcription factor E2F1 (Homo sapiens), sequence (Q01094 whole entry, looked up): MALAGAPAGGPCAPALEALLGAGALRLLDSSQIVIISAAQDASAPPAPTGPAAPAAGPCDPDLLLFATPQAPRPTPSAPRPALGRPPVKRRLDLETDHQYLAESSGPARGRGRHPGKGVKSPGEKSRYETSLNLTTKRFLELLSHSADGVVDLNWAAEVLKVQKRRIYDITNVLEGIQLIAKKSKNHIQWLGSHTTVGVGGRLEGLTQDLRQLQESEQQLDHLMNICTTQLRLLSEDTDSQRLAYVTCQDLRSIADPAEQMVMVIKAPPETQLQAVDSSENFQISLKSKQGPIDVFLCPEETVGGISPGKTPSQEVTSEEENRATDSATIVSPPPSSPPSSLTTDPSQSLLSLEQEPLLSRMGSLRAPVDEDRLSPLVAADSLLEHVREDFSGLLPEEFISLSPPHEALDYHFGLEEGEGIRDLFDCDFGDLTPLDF
Aryl hydrocarbon receptor (Homo sapiens), sequence (P35869 whole entry, looked up): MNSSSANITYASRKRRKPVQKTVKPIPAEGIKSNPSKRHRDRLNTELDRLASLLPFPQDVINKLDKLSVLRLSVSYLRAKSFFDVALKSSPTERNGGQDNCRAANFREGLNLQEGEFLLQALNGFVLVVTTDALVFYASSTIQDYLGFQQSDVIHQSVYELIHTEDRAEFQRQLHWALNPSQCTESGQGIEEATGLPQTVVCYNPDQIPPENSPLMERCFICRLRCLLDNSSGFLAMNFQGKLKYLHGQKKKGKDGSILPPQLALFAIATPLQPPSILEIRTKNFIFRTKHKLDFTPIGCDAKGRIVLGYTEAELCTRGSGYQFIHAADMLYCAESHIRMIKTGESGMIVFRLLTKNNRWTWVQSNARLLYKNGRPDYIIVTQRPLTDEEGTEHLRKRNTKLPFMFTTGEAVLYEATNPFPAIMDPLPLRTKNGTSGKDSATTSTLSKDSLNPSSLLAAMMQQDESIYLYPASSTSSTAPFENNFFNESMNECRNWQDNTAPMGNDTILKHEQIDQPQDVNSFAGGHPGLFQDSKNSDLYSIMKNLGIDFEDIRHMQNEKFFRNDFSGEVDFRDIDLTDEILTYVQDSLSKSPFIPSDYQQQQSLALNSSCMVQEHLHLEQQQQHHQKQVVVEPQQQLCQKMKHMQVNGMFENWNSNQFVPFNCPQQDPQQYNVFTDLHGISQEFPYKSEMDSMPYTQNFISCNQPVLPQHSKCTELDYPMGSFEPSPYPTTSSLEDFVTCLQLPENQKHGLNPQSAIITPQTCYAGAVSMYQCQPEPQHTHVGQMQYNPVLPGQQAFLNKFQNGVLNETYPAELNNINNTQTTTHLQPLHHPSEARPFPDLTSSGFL
CCAAT/enhancer-binding protein beta (Homo sapiens), sequence (P17676 whole entry, looked up): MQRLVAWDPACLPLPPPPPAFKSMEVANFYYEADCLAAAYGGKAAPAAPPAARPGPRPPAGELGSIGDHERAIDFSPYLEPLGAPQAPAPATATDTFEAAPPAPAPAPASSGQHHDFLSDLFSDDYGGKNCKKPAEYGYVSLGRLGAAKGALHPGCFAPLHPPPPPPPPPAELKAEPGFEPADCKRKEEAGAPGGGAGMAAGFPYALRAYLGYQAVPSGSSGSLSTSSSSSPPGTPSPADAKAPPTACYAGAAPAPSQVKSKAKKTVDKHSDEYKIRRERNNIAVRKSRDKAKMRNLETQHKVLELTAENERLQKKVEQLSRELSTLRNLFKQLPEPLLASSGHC
Retinoic acid receptor alpha (Homo sapiens), sequence (P10276 whole entry, looked up): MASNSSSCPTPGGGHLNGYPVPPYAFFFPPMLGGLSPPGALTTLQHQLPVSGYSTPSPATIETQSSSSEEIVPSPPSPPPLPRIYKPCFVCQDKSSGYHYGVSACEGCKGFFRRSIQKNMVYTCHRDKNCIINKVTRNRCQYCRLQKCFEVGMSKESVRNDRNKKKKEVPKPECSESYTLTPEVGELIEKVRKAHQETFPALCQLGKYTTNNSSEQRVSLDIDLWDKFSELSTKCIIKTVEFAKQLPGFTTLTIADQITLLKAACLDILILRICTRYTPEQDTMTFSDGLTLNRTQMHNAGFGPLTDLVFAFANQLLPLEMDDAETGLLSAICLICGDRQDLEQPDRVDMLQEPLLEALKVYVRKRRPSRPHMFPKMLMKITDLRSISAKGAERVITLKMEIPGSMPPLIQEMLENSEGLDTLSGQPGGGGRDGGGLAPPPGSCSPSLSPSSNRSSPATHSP

Take `C#CCOC(=O)/C=C(C)/C=C/CC(C)CCCC(C)C` (stereo unspecified): the AC50 (as a rule, the concentration at which the activity in the assay is half-maximal) was 39.7 µM (active) in test [1], 36.9 µM (active) in test [3], 96.1 µM (active) in test [4] and 55.3 µM (active) in test [6]. In addition, the result in test [2], in [5], in test [7], in test [8], in [9] and in test [10] was inactive. Further, in test [11], the result was inactive.
In the case of `O=NN1CCCCCCC1`, the result in test [1], in test [2], in [3], in test [4], in test [5] and in test [6] was inactive. For the same molecule, the call in [7], in [8], in test [9], in test [10] and in test [11] was inactive.
On to `CCCCCCCCCCCCCl`, for which the molecule was classed as inactive in test [1], in test [2], in test [3], in [4], in test [5] and in [6]. Besides, the molecule was called inactive in test [7], in test [8], in test [9], in [10] and in test [11].
Take `O=NN1CCOCC1`: the call in test [1], in test [2], in [3], in [4], in test [5] and in test [6] was inactive. The molecule was classed as inactive in test [7], in test [8], in [9], in test [10] and in test [11].
Take `Nc1ncn[nH]1`: the call in test [1], in test [2], in [3], in [4], in [5] and in test [6] was inactive. Moreover, the call in test [7], in test [8], in [9], in test [10] and in test [11] was inactive.
On to `OCCCCO`, for which the molecule was classed as inactive in test [1], in test [2], in test [3], in [4], in test [5] and in [6]. Also, the result in test [7], in test [8], in test [9], in test [10] and in test [11] was inactive.
For `CCCCC(CC)COC(=O)Cl` (stereo unspecified), the molecule was called inactive in test [1], in test [2], in test [3], in [4], in [5] and in [6]. The molecule was called inactive in [7], in test [8], in test [9], in test [10] and in test [11].
For the molecule `Cc1ccc(OP(=O)(Oc2ccc(C)cc2C)Oc2ccc(C)cc2C)c(C)c1`, the outcome in test [1], in test [2], in test [3], in test [5], in test [6] and in [7] was inactive. Also, the molecule was classed as inactive in [8], in [9] and in test [10]. For the same molecule, the AC50 is 11.3 µM (active) in test [4] and 25.1 µM (active) in test [11].
As to `CCCSP(=S)(OCC)Oc1ccc(Cl)cc1Cl` (stereo unspecified), the result in [1], in test [2], in [3], in [4], in [5] and in test [7] was inactive. In addition, the call in test [8], in [9], in test [10] and in test [11] was inactive. For the same molecule, the AC50 in test [6] is 31.7 µM (active).
As to `Cc1cc(SCc2sc(-c3ccc(C(F)(F)F)c(F)c3)nc2C)ccc1OCC(=O)O`, the call in test [1], in test [2], in test [3], in [5], in test [6] and in test [8] was inactive. Moreover, the molecule was classed as inactive in test [9], in test [10] and in test [11]. The AC50 in [4] was 23.8 µM (active); in [7], 51.2 µM (active).
As for `CC(C)C(C)(N)C#N` (stereo unspecified), the molecule was called inactive in test [1], in test [2], in test [3], in [4], in [5] and in test [6]. The result in [7], in test [8], in [10] and in [11] was inactive. For the same molecule, in [9], the AC50 is 46.9 µM (active).
Turning to `O=C(O)COc1cc(Cl)c(Cl)cc1Cl`, the outcome in test [1], in [2], in test [3], in test [4], in test [5] and in test [6] was inactive. In addition, the call in [7], in test [8], in test [9], in test [10] and in [11] was inactive.
As for `COP(=S)(OC)Oc1cc(Cl)c(I)cc1Cl`, the AC50 in [1] is 29.6 µM (active); in [2], 27.9 µM (active); in test [3], 50.2 µM (active); in test [4], 46.6 µM (active); in [7] it was 22.5 µM (active); in [11], 34.7 µM (active). For the same molecule, the molecule was called inactive in test [5], in [6], in test [8], in [9] and in [10].
`Brc1c(Br)c(Br)c(Oc2c(Br)c(Br)c(Br)c(Br)c2Br)c(Br)c1Br`: the call in test [1], in test [2], in test [3], in test [4], in test [5] and in test [6] was inactive. In addition, the outcome in test [7], in test [8], in test [9] and in test [11] was inactive.
On to `CCOP(=S)(OCC)SCSc1cc(Cl)ccc1Cl`, for which the outcome in [1], in test [2], in test [3], in test [4], in test [5] and in [6] was inactive. Also, the molecule was called inactive in test [7], in test [8], in [9], in [10] and in test [11].
As for `O=c1[nH]c2ccccc2n1C1CCN(CCCC(c2ccc(F)cc2)c2ccc(F)cc2)CC1`, the outcome in [1], in test [5], in test [6], in [7], in [8] and in [10] was inactive. In addition, in test [11], the result was inactive. For the same molecule, the concentration at half-maximal activity (AC50) in test [2] was 5.75 µM (active); in [3] it was 3.71 µM (active); in [4], 5.83 µM (active); in test [9] it was 5.87 µM (active).
For the molecule `C=CCN=C=S`, the molecule was classed as inactive in [1], in test [2], in test [3], in test [4], in test [5] and in [6]. Also, the outcome in [7], in [8], in [9], in test [10] and in [11] was inactive.
`O=C(Cl)OCCOCCOC(=O)Cl`: the molecule was classed as inactive in [1], in test [2], in [3], in test [4], in [5] and in test [6]. Besides, the molecule was called inactive in [7], in test [8], in [9], in [10] and in [11].
On to `O=C(NC(=O)c1c(F)cccc1F)Nc1cc(Cl)c(OC(F)(F)C(F)C(F)(F)F)cc1Cl` (stereo unspecified), for which the molecule was classed as inactive in [1], in test [2], in test [3], in test [4], in [7] and in test [8]. The outcome in test [9], in test [10] and in test [11] was inactive. Moreover, the AC50 in [5] is 27.7 µM (active); in test [6], 100 µM (active).
For `O=C(Cc1ccccc1)OCCc1ccccc1`, the result in test [1], in test [2], in test [3], in test [5], in [6] and in [7] was inactive. For the same molecule, the molecule was classed as inactive in test [8], in test [9] and in test [11].
With `CC1(C)[C@H](/C=C2\CCSC2=O)[C@@H]1C(=O)OCc1coc(Cc2ccccc2)c1`, the molecule was classed as inactive in test [1], in [2], in test [3], in test [5], in test [7] and in [8]. Moreover, the outcome in test [9], in test [10] and in test [11] was inactive. In addition, the AC50 in [6] is 144 µM (active).
As for `C1CN2CCN1CC2`, the call in test [1], in test [2], in test [3], in test [5], in [6] and in test [7] was inactive. For the same molecule, the molecule was classed as inactive in [8], in test [9], in test [10] and in [11].
Consider `Cc1ccc2nc3sc(=O)sc3nc2c1`, for which the AC50 in test [1] was 6.6 µM (active); in test [2] it was 25 µM (active); in test [4], 22.4 µM (active); in [7], 9.68 µM (active); in test [8], 25 µM (active); in test [9] it was 6.63 µM (active). In addition, the molecule was called inactive in test [3], in [5] and in test [11].
